# Screens: PubChem BioAssay, several laboratories
# Hits are enriched below; roughly 7.4% of the tested compounds scored in any of these assays.
# M1 agonist: activates the M1 muscarinic receptor; CHO-M1 cells, Fluo-4 calcium fluorescence, agonist mode; active compounds read high; actives 3% (n = 64,000); B-score at 10 µM;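 active = fluorescence rise, raw or as B-score row- and column-corrected plate score, outside the 99.7% band of its plate's samples, either direction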
# FXIIa inh mix: inhibitors of human coagulation factor XIIa, pooled mixtures; P00748; purified FXIIa, fluorogenic substrate; inhibition, % at 5 µM; actives 0.2% (n = 62,000);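 also: 0% = enzyme without compound and 100% = no enzyme blank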
# M1 antagonist: M1 muscarinic receptor (rat) antagonism | P08482 | CHO-M1 cells, Fluo-4 calcium, ACh EC80 antagonist mode; active compounds read low | B-score at 10 µM | actives 3.4% (n = 64,000) | AID 628;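 active = calcium fluorescence response, raw or row-and-column corrected B-score, differing from the plate sample mean either way at a set confidence level, mostly lower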
# D1 allo mod: allosteric modulators of human D1 dopamine receptor; HEK293 D1, CRE-luciferase, dopamine EC30 potentiation; actives deviate in either direction; B-score at 10 µM; actives 5.9% (n = 58,000);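 active = luminescence count or its row- and column-corrected plate score outside the 99.7% band of the plate's sample wells, on either side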
# FXIa mix inh: blocks human factor XIa in pooled compound mixtures; actives 0.19% (n = 62,000); inhibition, % at 5 µM; purified FXIa, fluorogenic substrate; AID 680; P03951;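 also: each value is inhibition by a whole ten-compound pool holding the compound; 0% = enzyme with no mixture and 100% = wells lacking enzyme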
# Target sequence (P03951 19-387 limits assumed): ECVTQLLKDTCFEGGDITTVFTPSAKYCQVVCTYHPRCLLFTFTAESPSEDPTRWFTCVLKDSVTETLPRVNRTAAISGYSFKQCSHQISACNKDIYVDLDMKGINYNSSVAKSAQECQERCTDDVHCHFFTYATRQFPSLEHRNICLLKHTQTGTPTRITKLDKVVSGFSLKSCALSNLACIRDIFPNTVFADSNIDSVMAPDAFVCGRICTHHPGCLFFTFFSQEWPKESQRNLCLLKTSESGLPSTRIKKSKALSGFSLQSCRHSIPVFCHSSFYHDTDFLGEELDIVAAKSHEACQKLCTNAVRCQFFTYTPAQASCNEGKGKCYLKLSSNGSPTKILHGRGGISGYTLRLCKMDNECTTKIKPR
# Target sequence (P03951 388-625 limits assumed): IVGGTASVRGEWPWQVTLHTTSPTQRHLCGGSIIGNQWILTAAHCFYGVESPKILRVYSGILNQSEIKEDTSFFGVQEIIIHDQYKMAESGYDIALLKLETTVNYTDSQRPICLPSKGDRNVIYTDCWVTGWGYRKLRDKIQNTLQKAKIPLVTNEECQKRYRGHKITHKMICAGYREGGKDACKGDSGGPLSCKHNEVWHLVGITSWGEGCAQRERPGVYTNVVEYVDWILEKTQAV
# hDAT+cocaine: human DAT dopamine uptake with cocaine, either direction; Q01959; LLC-PK1 hDAT cells, [14C]-dopamine uptake with cocaine IC80; actives deviate in either direction; B-score at 10 µM; actives 1.3% (n = 110,000); AID 449768;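 active = Z score or B-score, a plate-position-corrected score, falls beyond the plate's 99.7% confidence bounds, in either direction; inactive = both scores lie inside the 99.7% bounds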;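 also: scored against the spread of the other compound wells on the same plate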
# * = called active by the depositor; / = not tested or not shown. Rule as the data show it, unless noted: active = inhibition above about 20% (passing the limit was not always enough); inactive = the rest.
SMILES,M1 agonist,FXIIa inh mix,M1 antagonist,D1 allo mod,FXIa mix inh,hDAT+cocaine
O=C(COc1ccc(F)cc1)NCC1CCCO1 (stereo not given),-0.014,2,0.26,-0.82,2,0.3
Cc1csc(=O)n1CCC(=O)O,0.047,1,-0.098,0.55,4,-0.35
Cc1ccc(C(=O)Nc2nc3c(s2)CCCC3)o1,-0.046,-15,-0.88,-4.7*,-4,-0.13
O=C(Nc1ccccc1OC(F)F)c1ccc(Br)o1,0.014,8,0.43,1.4,4,-2.5*
CCNc1nc(OCCNS(=O)(=O)c2cc(C)ccc2C)nc(N(C)C)n1,-0.83,5,1.8*,2.8,0,1.7
CCCS(=O)(=O)N1CCCC(C(=O)NCCCN(Cc2ccccc2)C(C)C)C1 (stereo not given),0.32,10,-0.78,-0.78,1,/
Cc1cc(F)ccc1NCc1cc2c(cc1[N+](=O)[O-])OCO2,/,/,/,/,/,-8*
COc1ccc(S(=O)(=O)N2CCC(NC(=O)Nc3ccc(C)cc3)CC2)cc1,0.75,22*,0.55,-0.55,4,1.5
COc1ccccc1NC(=O)c1cc(S(=O)(=O)N2CCOCC2)ccc1Cl,0.27,32*,1,-0.49,4,-0.85
Cc1cccc(OCc2nnc(SCC(=O)Nc3cc(C)on3)n2C)c1,0.011,-2,1.2,-0.37,0,-0.58
c1ccc(-c2nc(-c3ccccn3)no2)cc1,/,/,/,/,/,0.65
COc1ccc(CCNC(=O)c2cc3sc(Cl)cc3n2C)cc1OC,0.17,2,-0.12,-0.34,3,2.3*
COC(=O)c1ccccc1NC(=O)CN(c1ccccc1)S(=O)(=O)N(C)C,1.6,/,1.9*,0.018,/,0.073
Cc1csc(NC(=O)CSc2nnc(-c3ccccn3)n2-c2ccc(C)c(C)c2)n1,0.51,1,0.95,1.2,-2,2.7*
CCCCNc1cc(=O)n(C)c(=O)[nH]1,0.25,7,0.73*,/,7,-0.2
COC(=O)COc1cccc2c(=O)n(CC(=O)Nc3ccc4c(c3)OCCO4)ccc12,/,/,/,/,/,0.58
CC(=O)c1ccc(NC2OC(C)C(O)C(O)C2O)cc1 (stereo not given),-0.97,5,-1.5,0.18,5,-2.8*
CN(C)CCCOC(=O)CCc1ccccc1,0.43,0,-1.9,-0.028,-2,-0.37
CC1(C)CC(=O)C=C(NCCc2ccc(S(N)(=O)=O)cc2)C1,-0.38,-1,0.27,0.55,15,0.59
CC1(c2nnc(-c3ccncc3)o2)CC(c2ccc(F)cc2)=NO1 (stereo not given),/,/,/,/,/,-2.3*
O=C(O)C1CC=CCC1C(=O)Nc1ccccc1 (stereo not given),/,/,/,/,/,0.86
N#CC1=C(N)Oc2cc3c(cc2C1c1ccc(Cl)cc1)OCO3 (stereo not given),0.21,7,0.68,-1.8,5,-0.6
O=C(CCCCCN1C(=O)CCC1=O)NCc1ccccc1,-1.3,2,2.1*,1.1,11,0.53
Cc1nn(-c2ccccc2)c(Cl)c1C1C(C#N)=C(N)Oc2c1c(C)nn2-c1ccccc1 (stereo not given),/,/,/,/,/,-1.1
Clc1ccc(-c2nnc(NC3=NCCCCC3)o2)cc1,-0.082,0,-1.1,-5.8*,-1,0.3
SMILES,M1 agonist,FXIIa inh mix,M1 antagonist,D1 allo mod,FXIa mix inh,hDAT+cocaine
O=C(NC1CCCCCCC1)C1CCN(c2nc3ccccc3o2)CC1,0.076,-19,-2,-1.5,5,0.16
Cc1ccnc(N2CCN(c3cc(C)c(C#N)c4nc5ccccc5n34)CC2)c1,4.3,/,-2.5*,-0.068,/,-0.16
CCOC(=O)C1CCN(c2ncnc3c2cnn3-c2ccc(OC)cc2)CC1,0.42,/,-0.56,/,/,/
Cc1oc(-c2cccc(Cl)c2)nc1CN1CCC(C(=O)N2CCN(c3ccccn3)CC2)CC1,2.8,-6,-1.8,-0.8,6,/
CCC(=O)Nc1ccc(NC(=O)CSc2nnnn2C(C)C)cc1,0.64,1,0.63,0.69,27*,-0.015
COc1nc(C)ccc1-c1noc(-c2ccco2)n1,/,6,/,-1.3*,7,-0.99
COc1ccc(C(=O)N2CCN(c3nc4cc(C)ccc4cc3C#N)CC2)c(OC)c1,0.11,-3,0.12,0.18,7,0.8
CC1=CCC(C(=O)O)C(C(=O)O)C1 (stereo not given),-2.5e-05,-3,0.29,0.54,3,-0.13
CCN=C(NCC)SC1CC(=O)N(c2ccc(OC)cc2)C1=O (stereo not given),/,/,/,/,/,0.54
COc1cccc(C(=O)N(Cc2cc3cc(C)ccc3[nH]c2=O)CC2CCCO2)c1 (stereo not given),/,8,/,0.39,4,3*
CCc1cc2cc(C(=O)N3CCN(Cc4ccccc4)CC3)sc2s1,-0.25,5,0.078,0.32,-3,2.6*
CCc1ccc2oc(-c3cc(N=Cc4cccc(OC)c4O)ccc3O)nc2c1,-0.041,/,0.19,-5.6*,/,0.96
CCCCCCCCN1[C@@H](CC(=O)OC)c2cc(C(F)(F)F)ccc2S1(=O)=O,/,/,/,/,/,1.4
O=C(NC1CCCCC1)N(Cc1cc2cc3c(cc2[nH]c1=O)OCCO3)CC1CCCO1 (stereo not given),0.21,-10,0.49,/,11,0.26
Cc1ccc(C(=O)/C=C/Nc2ccccc2C(N)=O)o1,0.81,-26,-0.43,-4.1*,-1,-0.023
COc1cccc(-c2nnn(CC(=O)NC3CCCC3)n2)c1OC,0.062,6,-0.68,-2.8,22*,0.55
CN1CCN(CCCNc2nc3ccccc3c3nc(-c4ccccc4)nn23)CC1,1.9,7,-2.2,5.9*,5,/
O=C(O)c1cccc(COc2ccccc2Cl)c1,-1.1,-1,0.59,-5.3*,-1,1.1
Cc1c(NC(=O)c2ccccc2)c(=O)n(-c2ccccc2)n1C,/,/,/,/,/,-1.4
Cc1cccc(-c2nnc(NC(=O)c3cccs3)s2)c1,/,/,/,/,/,-0.012
CCOc1cccc(Oc2ccc(C(F)(F)F)cn2)c1,0.018,4,-1.6,-0.69,11,-0.74
COc1cc2c(cc1NC(=O)CCCCCN1C(=O)CCC1=O)oc1ccccc12,/,/,/,/,/,1.6
COC(=O)CC1C(=O)NCCN1C(=O)Nc1ccccc1 (stereo not given),-0.59,-1,0.65,-0.19,5,-0.42
COc1ccc(C(=O)N2CCC(N3CCN(c4ccccc4)CC3)CC2)cc1OC,-0.3,/,-1.2,/,/,0.5
CCOc1cccc(-c2cc(-c3n[nH]c(=S)n3CC)c3ccccc3n2)c1,/,/,/,/,/,2.4*
SMILES,M1 agonist,FXIIa inh mix,M1 antagonist,D1 allo mod,FXIa mix inh,hDAT+cocaine
COc1ccc(C(=O)N2CCN(C(=O)c3ccco3)CC2)cc1OC,-0.23,9,0.83,0.27,-3,-0.86
O=C1C2CC=CCC2C(=O)N1CNc1ccccc1 (stereo not given),/,/,/,/,/,-0.022
O=C(NCCCn1ccnc1)/C(=C/c1ccco1)NC(=O)c1ccccc1,/,/,/,/,/,-0.43
CCn1c(SCC(=O)c2cc(OC)ccc2OC)nc2c1c(=O)n(C)c(=O)n2C,0.51,-11,0.63,4.9*,3,/
CC1(C)CC(=O)C(C(C#Cc2ccccc2)C2=C(O)CC(C)(C)CC2=O)=C(O)C1,/,/,/,/,/,1.6
O=S(=O)(NCCSc1nnc(-c2ccco2)n1-c1ccccc1)c1ccccc1,1.2,8,0.74,11*,2,-0.014
COCn1c(=O)c2c(nc(SC3=NCCS3)n2Cc2ccccc2C)n(COC)c1=O,/,/,/,/,/,1.2
